Laboratory results taken from PubChem BioAssay (Tox21).
Values without a mark were called inactive. Inconclusive results are not listed. A call without a number means that no potency is given here. Calls of active or inactive are those of the source. Unless noted, the call rests on the fitted dose curve; in most records, active means well fitted curve in the direction sought with a large enough effect in the repeat runs; inconclusive means weak or mixed curves; inactive means no such curve, though single readings can be large; an effect the other way counts as inactive or inconclusive.

Tests used:
[1] = biological target: Estrogen receptor beta (Homo sapiens) (UniProt Q92731); assay: qHTS assay to identify small molecule agonists of the estrogen receptor beta (ER-beta) signaling pathway (AID 1259377; active means well fitted activation curve with a large enough effect in the signal ratio in the repeat runs, not every such curve was filed as active; the % refers to the signal ratio)
How it was run: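 Ratiometric beta-lactamase FRET read-out came after 2 h substrate loading at room temperature. It followed 16 h compound treatment at 37C of GripTite HEK293T cells carrying a UAS-bla reporter, plated in 2% charcoal-stripped FBS medium.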

[2] = biological target: Estrogen receptor beta (Homo sapiens) (UniProt Q92731); assay: qHTS assay to identify small molecule antagonists of the estrogen receptor beta (ER-beta) signaling pathway (AID 1259378; active means well fitted inhibition curve with a large enough effect in the signal ratio in the repeat runs, not every such curve was filed as active; the % refers to the signal ratio; further: potency means the concentration at half of the fitted maximal effect)
How it was run: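 ER-beta-UAS-bla HEK293T (GripTite) cells in 2% charcoal-stripped FBS medium were preincubated 6 hr at 37C, dosed with compound, then stimulated with 1 nM E2 (final) for 16 hr; beta-lactamase reporter read by B/G FRET fluorescence after 2 hr substrate loading.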

[3] = qHTS assay to identify small molecule agonists of the androgen receptor (AR) signaling pathway in the presence of an antagonist - cell viability counter screen (AID 1259379);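 further: MDA-kb2 human breast cancer cells carrying an MMTV luciferase reporter; series mostly up to about 92 µM; nearly all actives have a fitted effect of over 25% in size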
How it was run: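 A CellTiter-Fluor read-out measured viability of MDA-kb2 reporter cells (MMTV promoter with AR and GR response elements). Treatment: nilutamide 3.0uM final with compounds at 15 concentrations, 16 hr, 37C, 0% CO2.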

[4] = qHTS assay to identify small molecule antagonists of the estrogen receptor beta (ER-beta) signaling pathway - cell viability counter screen (AID 1259382); further: series mostly up to about 92 µM; nearly all actives have a fitted effect of over 55% in size
How it was run: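 Agonist-stimulated (1nM E2) ER-beta-UAS-bla HEK293T cells are incubated with library compounds for 16 hr at 37C. Cell viability is then assessed in the reporter-assay wells by adding CellTiter-Glo and reading luminescence after 30 min.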

[5] = qHTS assay to identify small molecule agonists of the estrogen receptor alpha (ER-alpha) signaling pathway in the presence of an antagonist - cell viability counter screen (AID 1259386);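 further: series mostly up to about 92 µM; cells exposed to compounds for 22 h at 37 °C before the viability read; nearly all actives have a fitted effect of over 30% in size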
How it was run: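 ICI-182,780 at 10.0nM final accompanies the compound titration (15 concentrations, 22hr, 37C) on VM7Luc4E2 cells. The CellTiter-Fluor fluorescence readout runs in the same wells as the luciferase assay.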

[6] = biological target: Progesterone receptor (Homo sapiens) (UniProt P06401); assay: qHTS assay to identify small molecule agonists of the progesterone receptor (PR) signaling pathway (AID 1346784; calls by dose curve; further: nearly all actives have a fitted effect of over 30% in size)
How it was run: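 Agonist qHTS: compounds pinned onto 3,000 PR-UAS-bla HEK 293T cells per well in charcoal-stripped serum medium, 16hr at 37C, then beta-lactamase activity measured by LiveBLAzer FRET fluorescence after 2 hours at room temperature.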

[7] = biological target: Progesterone receptor (Homo sapiens) (UniProt P06401); assay: qHTS assay to identify small molecule antagonists of the progesterone receptor (PR) signaling pathway (AID 1346795; active means well fitted inhibition curve with a large enough effect in the signal ratio in the repeat runs, not every such curve was filed as active; the % refers to the signal ratio; further: potency means the concentration at half of the fitted maximal effect)
How it was run: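 Antagonist mode with agonist R5020 at 1 nM final and 16 hr incubation at 37C. Reporter was beta-lactamase driven by UAS in HEK293T (PR-UAS-bla), 2% charcoal-stripped serum; signal from LiveBLAzer FRET substrate, 2 hr at room temperature.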

[8] = qHTS assay to identify small molecule antagonists of the progesterone receptor (PR) signaling pathway - cell viability counter screen (AID 1346798); further: series mostly up to about 92 µM; nearly all actives have a fitted effect of over 50% in size
How it was run: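 Cytotoxicity read as CellTiter-Glo luminescence (30 min, room temperature) in the same wells as the beta-lactamase readout. HEK293T PR-UAS-bla cells in charcoal-stripped 2% FBS received compound and R5020, then 16 h at 37C, 5% CO2.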

[9] = qHTS assay to identify small molecule antagonists of the TGF-beta/Smad signaling pathway - cell viability counter screen (AID 1346824); further: nearly all actives have a fitted effect of over 50% in size
How it was run: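 SBE-bla HEK 293T cells were plated overnight at 37 C, then given compounds in DMSO plus TGF-beta1 (added as 0.25 ng/mL solution) for 5 hr. After the bla read, CellTiter-Glo was added to the same wells and luminescence read after 30 min at room temperature.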

[10] = qHTS assay to identify small molecule agonists of the TGF-beta/Smad signaling pathway - cell viability counter screen (AID 1346829); further: top concentration of the series differs between compounds; nearly all actives have a fitted effect of over 45% in size
How it was run: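 HEK 293T SBE-bla line, 5 hr compound exposure at 37 C, multiplexed CellTiter-Glo viability read by luminescence.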

[11] = qHTS assay to identify small molecule agonists of the TGF-beta/Smad signaling pathway (AID 1346859; active means well fitted activation curve with a large enough effect in the signal ratio in the repeat runs, not every such curve was filed as active; the % refers to the signal ratio; further: series mostly up to about 77 µM)
How it was run: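 Fluorescence (ex 405 nm; em 460 and 530 nm) was read 2 h after LiveBLAzer FRET substrate at RT. The preceding compound treatment of overnight-plated SBE-bla HEK293T cells lasted 5 h at 37 C.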

[12] = biological target: Thyrotropin-releasing hormone receptor (Homo sapiens) (UniProt P34981); assay: qHTS assay to identify small molecule antagonists of the thyrotropin-releasing hormone receptor (TRHR) signaling pathway (AID 1346877; active means well fitted inhibition curve with a large enough effect in the repeat runs, not every such curve was filed as active; further: series mostly up to about 51 µM)
How it was run: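 Screening used HEK293 cells engineered with TRHR, with a brief 5 min room-temperature compound exposure preceding addition of TRH to 1 nM. The read-out was kinetic calcium-dye fluorescence, concentration-response from 15 doses in triplicate.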

[13] = biological target: Thyrotropin-releasing hormone receptor (Homo sapiens) (UniProt P34981); assay: qHTS assay to identify small molecule agonists of the thyrotropin-releasing hormone receptor (TRHR) signaling pathway (AID 1346891; calls by dose curve; further: series mostly up to about 58 µM)
How it was run: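 Agonist-mode intracellular calcium readout: kinetic fluorescence over 3 min at 1 s intervals after compound addition to TRHR-HEK293 cells (18 h seeded, 2 h dye-loaded at 37 C). Fifteen concentrations, triplicates.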

[14] = qHTS assay to identify small molecule agonists of the estrogen receptor beta (ER-beta) signaling pathway - cell viability counter screen (AID 1259380); further: nearly all actives have a fitted effect of over 30% in size
How it was run: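 Cells used were ER-beta-UAS-bla HEK293T in medium with 2% charcoal-stripped FBS. They were treated for 16 hr at 37C. Viability came from CellTiter-Glo luminescence.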

[15] = qHTS assay to identify small molecule agonists or antagonists of the thyroid stimulating hormone receptor (TSHR) signaling pathway - wild type cell line counter screen (AID 1259384; calls by dose curve)
How it was run: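 Wild-type HEK293 cells were plated 18 h at 37 C/5% CO2, pin-dosed with compound plus Ro20-1724 medium, held 30 min at room temperature, then given cAMP-d2 and anti-cAMP-cryptate; fluorescence was read after 1 h. Fifteen concentrations, triplicate.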

[16] = biological target: Thyrotropin receptor (Homo sapiens) (UniProt P16473); assay: qHTS assay to identify small molecule antagonists of the thyroid stimulating hormone receptor (TSHR) signaling pathway (AID 1259385; calls by dose curve; further: nearly all actives have a fitted effect of over 20% in size)
How it was run: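 TSHR-HEK293 cells were plated and held 18 h at 37C/5% CO2, then given compound plus Ro20-1724 and stimulated with TSH at 1.5 ng/mL final. After 30 min at room temperature, cAMP was detected with cAMP-d2/anti-cAMP-cryptate (1 h) by fluorescence.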

[17] = qHTS assay to identify small molecule agonists of the progesterone receptor (PR) signaling pathway - cell viability counter screen (AID 1346799; calls by dose curve; further: nearly all actives have a fitted effect of over 45% in size)
How it was run: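 Cytotoxicity measured by CellTiter-Glo luminescence (30 min, RT) in the same wells as the PR beta-lactamase agonist read. Those HEK293T cells had 16 h compound treatment at 37 C in 2% charcoal-stripped FBS medium.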

[18] = biological target: Estrogen receptor (Homo sapiens) (UniProt P03372); assay: qHTS assay to identify small molecule agonists of the estrogen receptor alpha (ER-alpha) signaling pathway in the presence of an antagonist (AID 1259383; calls by dose curve; further: top concentration of the series differs between compounds; nearly all actives have a fitted effect of over 15% in size)
How it was run: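 Using VM7Luc4E2 cells seeded 24hr before treatment, antagonist ICI-182,780 (10.0nM final) was added, followed by compounds at 15 concentrations. Plates incubated 22hr; ONE-Glo luminescence quantified reporter activity.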

Chain of Estrogen receptor beta (Homo sapiens) (Q92731 whole entry, looked up): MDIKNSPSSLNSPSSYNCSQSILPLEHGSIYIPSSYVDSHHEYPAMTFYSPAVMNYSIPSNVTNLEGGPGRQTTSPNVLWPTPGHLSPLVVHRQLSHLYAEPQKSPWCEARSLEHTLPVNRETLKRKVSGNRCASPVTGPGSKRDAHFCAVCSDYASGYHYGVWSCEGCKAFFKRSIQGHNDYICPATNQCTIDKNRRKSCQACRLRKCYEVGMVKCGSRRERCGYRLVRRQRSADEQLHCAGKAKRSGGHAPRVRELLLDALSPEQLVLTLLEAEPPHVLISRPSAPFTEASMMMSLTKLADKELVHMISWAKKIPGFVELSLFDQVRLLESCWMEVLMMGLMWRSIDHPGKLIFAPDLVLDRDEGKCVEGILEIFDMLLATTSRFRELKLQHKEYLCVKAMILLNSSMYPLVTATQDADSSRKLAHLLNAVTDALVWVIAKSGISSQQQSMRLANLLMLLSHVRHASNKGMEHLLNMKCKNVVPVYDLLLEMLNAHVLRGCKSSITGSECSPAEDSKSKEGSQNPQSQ
Chain of Thyrotropin-releasing hormone receptor (Homo sapiens) (P34981 whole entry, looked up): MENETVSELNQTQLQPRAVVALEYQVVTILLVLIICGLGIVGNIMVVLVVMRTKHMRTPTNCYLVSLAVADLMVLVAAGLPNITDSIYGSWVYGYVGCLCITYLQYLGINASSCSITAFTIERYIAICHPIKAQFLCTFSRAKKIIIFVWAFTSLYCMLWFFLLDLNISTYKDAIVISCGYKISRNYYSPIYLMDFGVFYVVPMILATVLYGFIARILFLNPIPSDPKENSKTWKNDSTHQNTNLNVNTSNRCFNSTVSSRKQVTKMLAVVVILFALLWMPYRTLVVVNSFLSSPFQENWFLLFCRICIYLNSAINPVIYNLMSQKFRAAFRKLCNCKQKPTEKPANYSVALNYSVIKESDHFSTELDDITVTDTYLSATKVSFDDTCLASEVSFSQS
Chain of Thyrotropin receptor (Homo sapiens) (P16473 whole entry, looked up): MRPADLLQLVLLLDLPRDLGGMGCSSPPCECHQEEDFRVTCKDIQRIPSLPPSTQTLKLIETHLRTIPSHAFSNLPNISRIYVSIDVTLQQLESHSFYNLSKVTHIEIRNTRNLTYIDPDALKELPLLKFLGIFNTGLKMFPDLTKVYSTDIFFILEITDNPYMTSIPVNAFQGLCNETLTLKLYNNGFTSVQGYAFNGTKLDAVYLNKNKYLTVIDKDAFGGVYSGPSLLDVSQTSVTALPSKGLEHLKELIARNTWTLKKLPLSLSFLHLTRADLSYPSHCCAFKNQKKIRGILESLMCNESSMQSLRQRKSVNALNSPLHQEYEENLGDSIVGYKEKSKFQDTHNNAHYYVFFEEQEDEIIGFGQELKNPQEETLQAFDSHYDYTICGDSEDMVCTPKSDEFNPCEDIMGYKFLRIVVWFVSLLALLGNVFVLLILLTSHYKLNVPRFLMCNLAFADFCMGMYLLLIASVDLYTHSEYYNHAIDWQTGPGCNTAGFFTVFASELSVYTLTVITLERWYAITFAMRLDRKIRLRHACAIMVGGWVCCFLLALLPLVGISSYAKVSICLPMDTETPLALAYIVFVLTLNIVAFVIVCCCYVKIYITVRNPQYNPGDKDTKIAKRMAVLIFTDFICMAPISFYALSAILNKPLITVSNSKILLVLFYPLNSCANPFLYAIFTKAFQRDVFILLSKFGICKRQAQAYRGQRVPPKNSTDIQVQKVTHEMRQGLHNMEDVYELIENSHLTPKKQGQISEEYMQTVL
Chain of Progesterone receptor (Homo sapiens) (P06401 whole entry, looked up): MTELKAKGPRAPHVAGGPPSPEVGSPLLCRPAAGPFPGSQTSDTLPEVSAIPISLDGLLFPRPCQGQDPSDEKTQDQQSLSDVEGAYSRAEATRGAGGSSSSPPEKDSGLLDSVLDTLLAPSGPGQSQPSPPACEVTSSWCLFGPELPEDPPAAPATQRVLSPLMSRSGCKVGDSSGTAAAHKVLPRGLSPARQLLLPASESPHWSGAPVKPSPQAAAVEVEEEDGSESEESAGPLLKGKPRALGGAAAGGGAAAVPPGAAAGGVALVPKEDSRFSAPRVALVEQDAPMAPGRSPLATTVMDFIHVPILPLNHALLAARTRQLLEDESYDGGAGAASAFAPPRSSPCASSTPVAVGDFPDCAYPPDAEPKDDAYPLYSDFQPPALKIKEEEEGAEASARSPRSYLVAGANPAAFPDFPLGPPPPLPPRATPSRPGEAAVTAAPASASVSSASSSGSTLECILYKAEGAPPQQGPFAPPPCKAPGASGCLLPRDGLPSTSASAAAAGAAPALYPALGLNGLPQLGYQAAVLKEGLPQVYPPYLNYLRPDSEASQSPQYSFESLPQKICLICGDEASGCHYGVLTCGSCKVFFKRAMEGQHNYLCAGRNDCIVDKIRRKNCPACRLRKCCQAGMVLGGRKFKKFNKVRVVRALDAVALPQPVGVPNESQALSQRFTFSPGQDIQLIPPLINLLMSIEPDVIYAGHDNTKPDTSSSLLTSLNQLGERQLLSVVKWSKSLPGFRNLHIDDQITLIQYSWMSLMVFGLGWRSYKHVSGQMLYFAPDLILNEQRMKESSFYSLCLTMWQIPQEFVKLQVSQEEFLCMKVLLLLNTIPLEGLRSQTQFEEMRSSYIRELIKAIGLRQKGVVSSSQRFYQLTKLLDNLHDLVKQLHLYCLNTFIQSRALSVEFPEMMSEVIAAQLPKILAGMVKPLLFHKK
Chain of Estrogen receptor (Homo sapiens) (P03372 whole entry, looked up): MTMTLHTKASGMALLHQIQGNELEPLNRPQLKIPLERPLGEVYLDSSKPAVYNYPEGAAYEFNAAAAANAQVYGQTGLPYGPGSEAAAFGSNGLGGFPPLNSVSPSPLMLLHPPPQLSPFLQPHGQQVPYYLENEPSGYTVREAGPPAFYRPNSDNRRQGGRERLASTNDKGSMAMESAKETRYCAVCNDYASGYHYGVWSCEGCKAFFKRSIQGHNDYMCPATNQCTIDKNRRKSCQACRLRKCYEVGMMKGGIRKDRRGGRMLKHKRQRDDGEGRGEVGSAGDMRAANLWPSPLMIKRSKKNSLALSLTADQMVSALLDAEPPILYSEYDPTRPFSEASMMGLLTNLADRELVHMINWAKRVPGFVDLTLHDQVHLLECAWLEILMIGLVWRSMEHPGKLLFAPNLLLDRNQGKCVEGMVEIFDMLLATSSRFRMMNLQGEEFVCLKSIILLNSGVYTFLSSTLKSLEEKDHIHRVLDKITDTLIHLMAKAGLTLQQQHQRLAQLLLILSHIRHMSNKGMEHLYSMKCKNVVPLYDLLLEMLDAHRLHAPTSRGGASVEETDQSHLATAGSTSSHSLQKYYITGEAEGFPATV

SMILES: C(=C(c1ccccc1)c1ccccc1)c1ccccc1
- outcome [1]: inactive
- Potency [2]: 1.54 µM (active)
- Potency [3]: inactive
- Potency [4]: inactive
- outcome [5]: inactive
- Potency [6]: inactive
- Potency [7]: 12.2 µM (active)
- Potency [8]: inactive
- outcome [9]: inactive
- outcome [10]: inactive
- outcome [11]: inactive
- outcome [12]: inactive
- outcome [13]: inactive

SMILES: CCCc1ccccc1O
- outcome [1]: inactive
- Potency [2]: inactive
- Potency [3]: inactive
- Potency [14]: inactive
- Potency [4]: inactive
- outcome [15]: inactive
- Potency [16]: inactive
- outcome [5]: inactive
- Potency [6]: inactive
- Potency [7]: inactive
- Potency [8]: inactive
- Potency [17]: inactive
- outcome [9]: inactive
- outcome [10]: inactive
- outcome [11]: inactive
- outcome [12]: inactive
- outcome [13]: inactive

SMILES: CCn1cc(C(=O)O)c(=O)c2cc(F)c(N3CCN(C)CC3)cc21
- activation [1]: 2.22% [at 19 µM]
- activity change, negative = cytotoxicity [3]: 3.8% [at 19 µM]
- activity change, negative = cytotoxicity [14]: 5.67% [at 19 µM]
- activity change, negative = cytotoxicity [4]: 0.879% [at 19 µM]
- activation [18]: 1.75% [at 19 µM]
- cAMP activity change [15]: -4.11% [at 18.9 µM]
- activity change, negative = inhibition [16]: 0.775% [at 19 µM]
- activity change, negative = cytotoxicity [5]: 0.853% [at 19 µM]
- activation [6]: -0.0581% [at 19 µM]
- activity change, negative = cytotoxicity [8]: 0.0653% [at 18.9 µM]
- activity change, negative = cytotoxicity [17]: -1.41% [at 19 µM]
- activity change, negative = cytotoxicity [10]: -2.92% [at 15.8 µM]
- activation [11]: 0.23% [at 15.8 µM]
- activity, negative = inhibition [12]: 2.2% [at 10.5 µM]
- activation [13]: 0.129% [at 11.8 µM]

SMILES: CC/C=C\C#N
- outcome [1]: inactive
- Potency [2]: inactive
- Potency [3]: inactive
- Potency [14]: inactive
- Potency [4]: inactive
- Potency [16]: inactive
- outcome [5]: inactive
- Potency [6]: inactive
- Potency [7]: inactive
- Potency [8]: inactive
- Potency [17]: inactive
- outcome [9]: inactive
- outcome [10]: inactive
- outcome [11]: inactive
- outcome [12]: inactive
- outcome [13]: inactive

SMILES: NC(=O)c1ncn([C@@H]2O[C@H](CO)[C@@H](O)[C@H]2O)c1O
- outcome [1]: inactive
- Potency [2]: inactive
- Potency [3]: inactive
- Potency [14]: inactive
- Potency [4]: inactive
- Potency [18]: inactive
- Potency [16]: inactive
- Potency [6]: inactive
- Potency [7]: inactive
- Potency [8]: inactive
- Potency [17]: inactive
- outcome [9]: inactive
- outcome [10]: inactive
- outcome [11]: inactive
- outcome [12]: inactive
- outcome [13]: inactive

SMILES: C=CCOCC(O)CS(=O)(=O)O (stereo not given)
- outcome [1]: inactive
- Potency [2]: inactive
- Potency [3]: inactive
- Potency [14]: inactive
- Potency [4]: inactive
- outcome [15]: inactive
- outcome [5]: inactive
- Potency [6]: inactive
- Potency [7]: inactive
- Potency [8]: inactive
- Potency [17]: inactive
- outcome [9]: inactive
- outcome [10]: inactive
- outcome [11]: inactive
- outcome [12]: inactive
- outcome [13]: inactive

SMILES: CCOC(=O)Cn1c(=O)sc2cccc(Cl)c21
- outcome [1]: inactive
- Potency [2]: inactive
- Potency [3]: inactive
- Potency [4]: inactive
- Potency [18]: inactive
- outcome [15]: inactive
- Potency [16]: inactive
- outcome [5]: inactive
- Potency [6]: inactive
- Potency [8]: inactive
- Potency [17]: inactive
- outcome [9]: inactive
- outcome [10]: inactive
- outcome [11]: inactive
- outcome [12]: inactive
- outcome [13]: inactive

SMILES: CCCCCCCCC=O
- outcome [1]: inactive
- Potency [2]: inactive
- Potency [3]: inactive
- Potency [14]: inactive
- Potency [4]: inactive
- outcome [15]: inactive
- Potency [16]: inactive
- outcome [5]: inactive
- Potency [7]: inactive
- Potency [8]: inactive
- outcome [10]: inactive
